PostGolgi yeast – growth inhibition of a yeast mutant, post-Golgi transport screen. post-Golgi transport phenotypic cell assay. inhibition, % at 10 µM. actives 0.9% (n = 98,000). AID 739;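 further: yeast cells grown in 1536-well plates; yeast grown about 18 h at 30C before absorbance read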
CYP2C19 inh – inhibitors of human CYP2C19. P33261. CYP2C19 Supersomes, luciferin-H EGE luminescence, 30 min. inhibition, % at 5 µM. actives 21% (n = 96,000);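 active means CYP2C19 inhibition above a set limit at 5 µM in the primary screen, cut at about 50% in these data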
Target sequence (P33261 whole entry, looked up): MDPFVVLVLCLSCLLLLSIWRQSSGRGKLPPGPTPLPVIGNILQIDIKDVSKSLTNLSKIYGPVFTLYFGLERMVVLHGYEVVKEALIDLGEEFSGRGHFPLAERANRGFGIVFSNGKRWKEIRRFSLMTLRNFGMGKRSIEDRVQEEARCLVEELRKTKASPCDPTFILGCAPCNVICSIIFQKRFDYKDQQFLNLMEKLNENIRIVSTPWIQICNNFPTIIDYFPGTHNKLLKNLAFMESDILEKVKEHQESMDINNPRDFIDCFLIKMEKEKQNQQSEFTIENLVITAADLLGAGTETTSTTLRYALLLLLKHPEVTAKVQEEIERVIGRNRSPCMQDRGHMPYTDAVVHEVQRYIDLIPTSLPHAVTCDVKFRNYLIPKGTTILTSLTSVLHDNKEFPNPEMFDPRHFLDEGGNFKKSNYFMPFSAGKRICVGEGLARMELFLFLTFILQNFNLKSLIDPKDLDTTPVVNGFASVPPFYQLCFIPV
CYP2C9 inh – blocks human cytochrome P450 2C9. CYP2C9 Supersomes, luciferin-H conversion, luminescence. P11712. inhibition, % at 5 µM. AID 777. actives 20% (n = 96,000);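 active means blocking of liver enzyme CYP2C9 beyond about 50% at 5 µM, limit read from the data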
CYP2C19 activ – activators of human cytochrome P450 2C19; activation factor at 5 µM; recombinant CYP2C19, luciferin-H EGE luminescence; stronger effect = higher value; 0 = fully inhibited enzyme, 1 = untreated enzyme; P33261; 96,000 tested, under 10 active;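 active means activation factor of at least 2 at 5 µM in the primary screen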
CYP2C9 activ – CYP2C9 (human) activation; P11712; actives 1.4% (n = 96,000); recombinant CYP2C9, luciferin-H conversion, luminescence; stronger effect = higher value; factor 1 = untreated enzyme, 0 = blocked; activation factor at 5 µM;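 active means activation factor of 2 or more for CYP2C9 at a 5 µM dose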
PostGolgi ctrl – growth of the yeast control strain, post-Golgi counter-screen | efflux-deficient yeast background strain, growth absorbance A615, 16 h | inhibition, % at 10 µM | actives 5% (n = 98,000)
A number is an active result. A selection: hits, their analogues and other compounds. The true share with any hit is near 32%. Unless noted, no stated cut-off is given here; in the data, active means inhibition above about 30%; inactive means the rest.

For O=C(C1CC1)N1CCc2cc(Br)cc(S(=O)(=O)N3CCOCC3)c21 the results were PostGolgi yeast inactive, CYP2C19 inh inactive, CYP2C9 inh 72, CYP2C19 activ inactive, CYP2C9 activ inactive and PostGolgi ctrl inactive.
`Cc1nc(C(=O)N(C)C)nn1-c1ccc(Cl)cc1Cl` gave PostGolgi yeast inactive, CYP2C19 inh inactive, CYP2C9 inh inactive, CYP2C19 activ inactive, CYP2C9 activ inactive and PostGolgi ctrl inactive.
Screening Cc1ccc(-c2cc(C(=O)NCCCn3ccnc3)c3cc(Br)ccc3n2)o1 returned PostGolgi yeast inactive, CYP2C19 inh 94, CYP2C9 inh 100, CYP2C19 activ inactive, CYP2C9 activ inactive and PostGolgi ctrl inactive.
For COc1cc(CCC(=O)OCn2nnc3ccccc3c2=O)cc(OC)c1OC the results were PostGolgi yeast inactive, CYP2C19 inh inactive, CYP2C9 inh inactive, CYP2C19 activ inactive, CYP2C9 activ inactive and PostGolgi ctrl inactive.
For CCOC(=O)N1CCN(C(=O)c2cn(CCOC)c(=O)c3c2c2ccccc2n3C)CC1 the results were PostGolgi yeast inactive, CYP2C19 inh inactive, CYP2C9 inh inactive, CYP2C19 activ inactive, CYP2C9 activ inactive and PostGolgi ctrl inactive.
Cc1noc(C)c1COc1cccc(C(=O)OC(C)C(=O)Nc2ccc3c(c2)OCO3)c1 (configuration not stated) was read as PostGolgi yeast inactive, CYP2C19 inh inactive, CYP2C9 inh 80.7, CYP2C19 activ inactive, CYP2C9 activ inactive and PostGolgi ctrl inactive.
For CC1=CCC(C(=O)N/N=C/c2cccs2)C(c2ccc(F)cc2)C1 (configuration not stated) the results were PostGolgi yeast inactive, CYP2C19 inh inactive, CYP2C9 inh inactive, CYP2C19 activ inactive, CYP2C9 activ inactive and PostGolgi ctrl 45.5.
COc1ccccc1N1CCN(Cc2nc(N)nc(Nc3ccccc3)n2)CC1 was read as PostGolgi yeast inactive, CYP2C19 inh inactive, CYP2C9 inh inactive, CYP2C19 activ inactive, CYP2C9 activ inactive and PostGolgi ctrl inactive.
N/C(Cc1ccc(Cl)cc1)=N\OC(=O)c1cccc2ccccc12 was read as PostGolgi yeast 82.5, CYP2C19 inh inactive, CYP2C9 inh inactive, CYP2C19 activ inactive, CYP2C9 activ 2 and PostGolgi ctrl 104.3.
Screening CC1(C)Cn2c(nnc2-c2cccc(O)c2)S1 returned PostGolgi yeast inactive, CYP2C19 inh inactive, CYP2C9 inh inactive, CYP2C19 activ inactive, CYP2C9 activ inactive and PostGolgi ctrl inactive.
CCN(CC)c1ccc(-c2nc3cnccn3c2NC2CCCC2)cc1 was read as PostGolgi yeast inactive, CYP2C19 inh 94, CYP2C9 inh 98, CYP2C19 activ inactive, CYP2C9 activ inactive and PostGolgi ctrl 35.
Screening Cc1nc2ccccc2c(=O)n1/N=C/c1cccnc1 returned PostGolgi yeast inactive, CYP2C19 inh inactive, CYP2C9 inh inactive, CYP2C19 activ inactive, CYP2C9 activ inactive and PostGolgi ctrl inactive.
Screening Cc1ccc(C)c(CN2C(=O)C3(OCCCO3)c3ccccc32)c1 returned PostGolgi yeast inactive, CYP2C19 inh 52, CYP2C9 inh 72, CYP2C19 activ inactive, CYP2C9 activ inactive and PostGolgi ctrl inactive.
COc1ccccc1N1CCN(C(=O)c2cc3n(n2)C(C(F)(F)F)CC(c2ccco2)N3)CC1 (configuration not stated) was read as PostGolgi yeast inactive, CYP2C19 inh inactive, CYP2C9 inh 58.7, CYP2C19 activ inactive, CYP2C9 activ inactive and PostGolgi ctrl inactive.
`N#Cc1cc([N+](=O)[O-])c(-n2nnc3ccccc32)c([N+](=O)[O-])c1` gave PostGolgi yeast inactive, CYP2C19 inh inactive, CYP2C9 inh 66, CYP2C19 activ inactive, CYP2C9 activ inactive and PostGolgi ctrl inactive.
Screening O=C(COC(=O)Cn1c(C(F)(F)F)nc2ccccc21)Nc1ccc2c(c1)OCCO2 returned PostGolgi yeast inactive, CYP2C19 inh inactive, CYP2C9 inh inactive, CYP2C19 activ inactive, CYP2C9 activ inactive and PostGolgi ctrl inactive.
Cc1ccc(S(=O)(=O)C2(C(=O)O)CCCC2)cc1C was read as PostGolgi yeast inactive, CYP2C19 inh inactive, CYP2C9 inh inactive, CYP2C19 activ inactive, CYP2C9 activ inactive and PostGolgi ctrl inactive.
For Cc1cc(C)cc(N(CCC#N)C(=O)CSc2nc3nc(C)cc(C)n3n2)c1 the results were PostGolgi yeast inactive, CYP2C19 inh inactive, CYP2C9 inh inactive, CYP2C19 activ inactive, CYP2C9 activ inactive and PostGolgi ctrl inactive.
COC(=O)c1c(-c2ccc(F)cc2)noc1N was read as PostGolgi yeast inactive, CYP2C19 inh inactive, CYP2C9 inh inactive, CYP2C19 activ inactive, CYP2C9 activ inactive and PostGolgi ctrl inactive.
Screening Cc1cccc(C)c1NC(=O)N1CCC(n2cnc3ccccc32)CC1 returned PostGolgi yeast inactive, CYP2C19 inh inactive, CYP2C9 inh inactive, CYP2C19 activ inactive, CYP2C9 activ inactive and PostGolgi ctrl inactive.
`COc1ccc2c(CC(=O)OCC(=O)NC(=O)c3cccn3C)coc2c1` gave PostGolgi yeast inactive, CYP2C19 inh inactive, CYP2C9 inh inactive, CYP2C19 activ inactive, CYP2C9 activ inactive and PostGolgi ctrl inactive.
Screening Cc1cc(C(=O)CSc2nnc(-c3ccccc3F)o2)c(C)n1Cc1cccs1 returned PostGolgi yeast inactive, CYP2C19 inh 96, CYP2C9 inh 78, CYP2C19 activ inactive, CYP2C9 activ inactive and PostGolgi ctrl inactive.
CCCOc1ccc(NC2=CC(=O)CC(C)(C)C2)cc1 was read as PostGolgi yeast inactive, CYP2C19 inh inactive, CYP2C9 inh 79, CYP2C19 activ inactive, CYP2C9 activ inactive and PostGolgi ctrl inactive.
CC(=O)N1CCN(C2c3cccc4cccc(c34)C2NS(=O)(=O)c2ccccc2)CC1 (configuration not stated) was read as PostGolgi yeast inactive, CYP2C19 inh 74, CYP2C9 inh 68, CYP2C19 activ inactive, CYP2C9 activ inactive and PostGolgi ctrl inactive.
For CCCCNc1c([N+](=O)[O-])cc(C)cc1[N+](=O)[O-] the results were PostGolgi yeast inactive, CYP2C19 inh inactive, CYP2C9 inh inactive, CYP2C19 activ inactive, CYP2C9 activ inactive and PostGolgi ctrl inactive.
Screening Cc1nnsc1C(=O)NC(C)C12CC3CC(CC(C3)C1)C2 (configuration not stated) returned PostGolgi yeast inactive, CYP2C19 inh 52, CYP2C9 inh inactive, CYP2C19 activ inactive, CYP2C9 activ inactive and PostGolgi ctrl inactive.
Screening Nc1c(Cl)cc(Cl)cc1C(=O)OCC(=O)NC1CC1 returned PostGolgi yeast inactive, CYP2C19 inh inactive, CYP2C9 inh inactive, CYP2C19 activ inactive, CYP2C9 activ 2.1 and PostGolgi ctrl inactive.
`Cc1ccc(Cl)c(OCCCCN(C)Cc2ccccc2)c1` gave PostGolgi yeast 93, CYP2C19 inh inactive, CYP2C9 inh inactive, CYP2C19 activ inactive, CYP2C9 activ inactive and PostGolgi ctrl 34.
O=C(CN1CCOCCOCCN(CC(=O)Nc2ccccc2)CCOCC1)Nc1ccccc1 was read as PostGolgi yeast 30, CYP2C19 inh inactive, CYP2C9 inh inactive, CYP2C19 activ inactive, CYP2C9 activ inactive and PostGolgi ctrl inactive.
